These results are taken from publication PMC7862700, “An all-to-all approach to the identification of sequence-specific readers for epigenetic DNA modifications on cytosine”.

What all share (experiment): DAPPL (digital affinity profiling via proximity ligation, sequencing); 10 mM Tris-HCl pH 7.5, 50 mM NaCl, 1 mM DTT, 4% glycerol, room temperature, 30 min; GST-TFs on glutathione beads, 16-mer random dsDNA library, 0.1% formaldehyde crosslink after washing; high values mean tight binding
One test concerns the target T1, FEV (Homo sapiens, UniProt Q99581 1-238).
T1 sequence: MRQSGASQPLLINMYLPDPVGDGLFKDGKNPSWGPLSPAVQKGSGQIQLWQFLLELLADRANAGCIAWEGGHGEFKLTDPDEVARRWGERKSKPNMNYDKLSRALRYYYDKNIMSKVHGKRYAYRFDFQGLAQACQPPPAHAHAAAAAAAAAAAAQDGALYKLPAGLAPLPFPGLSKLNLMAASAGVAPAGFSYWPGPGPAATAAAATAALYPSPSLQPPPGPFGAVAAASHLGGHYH
Particulars: protein: recombinant; tags: N-terminal GST; dsDNA, one strand shown. The method, boiled down:
(§1)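 Human transcription factors were made in yeast as GST fusions, captured on glutathione beads and barcoded with DNA. With a tag-only sample included, the pool was incubated with 200 nmole of a random double-stranded 16-mer DNA library in Tris/NaCl/DTT/glycerol buffer at room temperature for 30 min, then crosslinked with 0.1% formaldehyde after washing, ligated by proximity, amplified and sequenced. For binding signal, each hexamer's read frequency for a factor is divided by its frequency for the tag-only sample.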

The next test deals with ETV5 (Homo sapiens, UniProt P41161 1-510). Particulars: protein: recombinant; tags: N-terminal GST; dsDNA, one strand shown. The method, boiled down:
as §1

For the next test, the target named is HSF1 (Homo sapiens, UniProt Q00613 1-529). The note with it: protein: recombinant; tags: N-terminal GST; chain copies: 3; dsDNA, one strand shown. The method in brief: as §1
Sequence of HSF1 (Q00613 whole entry): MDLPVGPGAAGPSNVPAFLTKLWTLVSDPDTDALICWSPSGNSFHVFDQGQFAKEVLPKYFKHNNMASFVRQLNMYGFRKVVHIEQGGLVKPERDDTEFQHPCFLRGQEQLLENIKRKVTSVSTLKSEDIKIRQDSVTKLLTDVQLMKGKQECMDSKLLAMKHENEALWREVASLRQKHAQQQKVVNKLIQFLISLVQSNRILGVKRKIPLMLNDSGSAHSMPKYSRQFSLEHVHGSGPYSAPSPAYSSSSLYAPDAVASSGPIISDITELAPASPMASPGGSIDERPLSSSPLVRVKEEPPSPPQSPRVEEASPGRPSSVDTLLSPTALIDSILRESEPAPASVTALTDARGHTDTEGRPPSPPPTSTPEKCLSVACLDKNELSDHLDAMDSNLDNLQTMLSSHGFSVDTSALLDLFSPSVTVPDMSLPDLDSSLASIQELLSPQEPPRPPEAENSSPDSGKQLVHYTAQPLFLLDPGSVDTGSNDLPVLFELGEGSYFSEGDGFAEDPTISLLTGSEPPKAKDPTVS
A further test has as its target T2, SPIC (Homo sapiens, UniProt Q8N5J4 1-248).
T2 sequence: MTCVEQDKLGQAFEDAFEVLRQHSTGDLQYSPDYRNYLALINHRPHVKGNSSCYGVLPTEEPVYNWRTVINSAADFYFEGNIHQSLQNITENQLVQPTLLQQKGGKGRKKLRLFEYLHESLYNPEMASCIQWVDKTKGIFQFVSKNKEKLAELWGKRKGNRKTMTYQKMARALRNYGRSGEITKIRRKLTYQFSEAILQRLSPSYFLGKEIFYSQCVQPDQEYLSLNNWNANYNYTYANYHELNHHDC
The note with it: protein: recombinant; tags: N-terminal GST; dsDNA, one strand shown. The method, boiled down: as §1

A further test addresses ELF4 (Homo sapiens, UniProt Q99607 1-663). The note with it: protein: recombinant; tags: N-terminal GST; dsDNA, one strand shown. The method, boiled down: as §1
The target in a further test is T3, ELK4 (Homo sapiens, UniProt P28324-2 1-405).
T3 sequence: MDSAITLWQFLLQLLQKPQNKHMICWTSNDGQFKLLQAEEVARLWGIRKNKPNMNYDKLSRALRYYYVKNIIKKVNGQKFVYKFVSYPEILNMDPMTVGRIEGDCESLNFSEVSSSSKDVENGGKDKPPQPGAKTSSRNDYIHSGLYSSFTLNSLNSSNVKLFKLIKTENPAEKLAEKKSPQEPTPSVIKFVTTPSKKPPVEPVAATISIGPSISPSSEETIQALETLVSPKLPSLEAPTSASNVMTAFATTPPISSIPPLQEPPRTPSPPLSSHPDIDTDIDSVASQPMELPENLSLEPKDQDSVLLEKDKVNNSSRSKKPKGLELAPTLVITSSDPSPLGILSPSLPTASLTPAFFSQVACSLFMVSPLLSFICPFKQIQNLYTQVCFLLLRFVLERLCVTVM
The note with it: protein: recombinant; tags: N-terminal GST; dsDNA, one strand shown. The method, boiled down:
as §1

The next test addresses T4, ETV2 (Homo sapiens, UniProt O00321 1-342).
T4 sequence: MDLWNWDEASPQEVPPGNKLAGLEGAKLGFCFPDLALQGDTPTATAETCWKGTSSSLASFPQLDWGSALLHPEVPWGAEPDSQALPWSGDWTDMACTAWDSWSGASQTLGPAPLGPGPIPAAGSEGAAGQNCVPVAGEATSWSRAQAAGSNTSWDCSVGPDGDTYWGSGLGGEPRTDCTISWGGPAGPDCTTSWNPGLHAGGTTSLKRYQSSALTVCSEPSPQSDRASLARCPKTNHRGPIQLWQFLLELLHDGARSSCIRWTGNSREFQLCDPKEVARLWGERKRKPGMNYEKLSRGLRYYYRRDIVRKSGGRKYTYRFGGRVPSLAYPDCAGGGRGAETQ
The note with it: protein: recombinant; tags: N-terminal GST; dsDNA, one strand shown. The method, boiled down:
as §1

In the next test the target is T5, ELF3 (Homo sapiens, UniProt P78545 1-371).
T5 sequence: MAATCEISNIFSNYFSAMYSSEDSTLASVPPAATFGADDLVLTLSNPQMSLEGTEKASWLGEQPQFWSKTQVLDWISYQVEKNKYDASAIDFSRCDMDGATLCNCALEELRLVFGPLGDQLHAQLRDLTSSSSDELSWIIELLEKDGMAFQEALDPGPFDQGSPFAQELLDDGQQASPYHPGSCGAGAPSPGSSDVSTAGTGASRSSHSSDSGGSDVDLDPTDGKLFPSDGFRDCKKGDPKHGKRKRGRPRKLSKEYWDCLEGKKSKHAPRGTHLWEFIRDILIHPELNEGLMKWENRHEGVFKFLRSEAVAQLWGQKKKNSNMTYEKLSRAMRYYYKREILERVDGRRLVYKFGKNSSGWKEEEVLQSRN
The note with it: protein: recombinant; tags: N-terminal GST; dsDNA, one strand shown. The method, boiled down:
as §1

Another test concerns the target CRX (Homo sapiens, UniProt O43186 1-299). Particulars: protein: recombinant; tags: N-terminal GST; dsDNA, one strand shown. The method in brief: as §1
A further test has as its target ETV1 (Homo sapiens, UniProt P50549 1-477). The note with it: protein: recombinant; tags: N-terminal GST; dsDNA, one strand shown. The method, boiled down: as §1
Another test has as its target T6, ERF (Homo sapiens, UniProt P50548 1-548).
T6 sequence: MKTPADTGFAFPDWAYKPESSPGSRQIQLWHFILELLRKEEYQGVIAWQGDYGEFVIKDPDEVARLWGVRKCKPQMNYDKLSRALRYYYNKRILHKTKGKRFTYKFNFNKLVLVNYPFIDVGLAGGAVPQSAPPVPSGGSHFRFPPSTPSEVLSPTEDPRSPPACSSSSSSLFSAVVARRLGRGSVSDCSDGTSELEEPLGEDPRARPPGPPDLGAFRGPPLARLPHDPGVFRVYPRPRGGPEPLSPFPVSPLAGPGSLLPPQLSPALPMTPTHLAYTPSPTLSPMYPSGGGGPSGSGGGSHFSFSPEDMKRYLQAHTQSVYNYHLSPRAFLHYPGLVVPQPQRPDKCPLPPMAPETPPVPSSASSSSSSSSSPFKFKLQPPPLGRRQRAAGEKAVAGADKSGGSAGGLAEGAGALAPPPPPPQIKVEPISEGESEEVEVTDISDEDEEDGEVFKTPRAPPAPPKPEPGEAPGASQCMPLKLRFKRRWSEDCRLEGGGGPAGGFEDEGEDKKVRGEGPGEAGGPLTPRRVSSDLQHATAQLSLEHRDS
Particulars: protein: recombinant; tags: N-terminal GST; dsDNA, one strand shown. The method in brief:
as §1

The next test deals with T7, ETV3L (Homo sapiens, UniProt Q6ZN32 1-361).
T7 sequence: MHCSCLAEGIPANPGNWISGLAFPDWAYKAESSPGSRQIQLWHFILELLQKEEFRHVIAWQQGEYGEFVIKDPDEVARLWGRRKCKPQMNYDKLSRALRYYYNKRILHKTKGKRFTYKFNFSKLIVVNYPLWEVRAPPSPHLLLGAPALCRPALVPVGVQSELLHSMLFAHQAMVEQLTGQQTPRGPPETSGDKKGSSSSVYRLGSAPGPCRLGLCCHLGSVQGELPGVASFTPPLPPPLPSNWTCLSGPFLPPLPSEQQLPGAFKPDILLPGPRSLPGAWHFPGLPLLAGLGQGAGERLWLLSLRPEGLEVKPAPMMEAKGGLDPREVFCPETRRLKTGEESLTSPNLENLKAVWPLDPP
Particulars: protein: recombinant; tags: N-terminal GST; dsDNA, one strand shown. The method in brief: as §1

In another test the target is T8, ETS2 (Homo sapiens, UniProt P15036 1-469).
T8 sequence: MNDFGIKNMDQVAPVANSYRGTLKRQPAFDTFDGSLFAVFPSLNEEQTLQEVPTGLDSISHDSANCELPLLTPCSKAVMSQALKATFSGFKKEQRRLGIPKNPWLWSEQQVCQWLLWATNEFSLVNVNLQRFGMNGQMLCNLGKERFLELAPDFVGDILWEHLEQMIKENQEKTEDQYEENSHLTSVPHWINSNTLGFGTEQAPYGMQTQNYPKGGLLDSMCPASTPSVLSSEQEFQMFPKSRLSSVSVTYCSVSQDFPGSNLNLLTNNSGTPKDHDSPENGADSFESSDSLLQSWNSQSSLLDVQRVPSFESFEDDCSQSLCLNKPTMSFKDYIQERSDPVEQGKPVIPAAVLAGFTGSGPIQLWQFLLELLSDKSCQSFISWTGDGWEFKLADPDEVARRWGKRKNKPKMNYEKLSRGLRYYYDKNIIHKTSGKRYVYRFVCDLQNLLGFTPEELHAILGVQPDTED
The note with it: protein: recombinant; tags: N-terminal GST; dsDNA, one strand shown. The method, boiled down: as §1

The target of a further test is T9, SPDEF (Homo sapiens, UniProt O95238 1-335).
T9 sequence: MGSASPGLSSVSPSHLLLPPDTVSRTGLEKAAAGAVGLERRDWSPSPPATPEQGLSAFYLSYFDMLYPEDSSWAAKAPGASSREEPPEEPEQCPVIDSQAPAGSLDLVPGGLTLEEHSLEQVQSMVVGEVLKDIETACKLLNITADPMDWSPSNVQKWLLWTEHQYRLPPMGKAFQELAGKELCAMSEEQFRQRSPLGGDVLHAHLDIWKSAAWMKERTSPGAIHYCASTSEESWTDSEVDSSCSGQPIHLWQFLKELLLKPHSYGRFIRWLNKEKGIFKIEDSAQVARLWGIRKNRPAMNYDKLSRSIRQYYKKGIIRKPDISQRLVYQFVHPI
Particulars: protein: recombinant; tags: N-terminal GST; dsDNA, one strand shown. The method in brief: as §1

Another test deals with T10, ETV7 (Homo sapiens, UniProt Q9Y603 1-341).
T10 sequence: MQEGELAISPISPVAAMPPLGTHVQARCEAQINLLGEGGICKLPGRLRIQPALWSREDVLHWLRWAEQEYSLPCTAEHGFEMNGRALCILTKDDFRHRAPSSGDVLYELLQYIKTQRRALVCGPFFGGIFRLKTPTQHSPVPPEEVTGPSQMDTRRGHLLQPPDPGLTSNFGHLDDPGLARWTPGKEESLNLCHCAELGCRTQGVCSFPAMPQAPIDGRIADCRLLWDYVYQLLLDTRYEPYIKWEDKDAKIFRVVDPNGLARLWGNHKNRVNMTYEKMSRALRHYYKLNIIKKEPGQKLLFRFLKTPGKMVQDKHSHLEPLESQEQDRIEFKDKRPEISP
The note with it: protein: recombinant; tags: N-terminal GST; dsDNA, one strand shown. The method in brief: as §1

The target in a further test is T11, ELF5 (Homo sapiens, UniProt Q9UKW6-2 1-255).
T11 sequence: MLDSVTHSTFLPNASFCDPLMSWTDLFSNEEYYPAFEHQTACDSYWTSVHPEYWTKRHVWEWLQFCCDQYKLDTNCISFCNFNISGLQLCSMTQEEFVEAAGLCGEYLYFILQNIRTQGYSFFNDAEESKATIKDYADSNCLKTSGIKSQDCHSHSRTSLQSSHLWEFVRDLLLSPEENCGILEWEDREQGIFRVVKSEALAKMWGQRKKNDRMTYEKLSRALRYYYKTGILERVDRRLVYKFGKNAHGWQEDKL
Particulars: protein: recombinant; tags: N-terminal GST; dsDNA, one strand shown. The method in brief: as §1

The next test has as its target T12, ETV3 (Homo sapiens, UniProt P41162-2 1-143).
T12 sequence: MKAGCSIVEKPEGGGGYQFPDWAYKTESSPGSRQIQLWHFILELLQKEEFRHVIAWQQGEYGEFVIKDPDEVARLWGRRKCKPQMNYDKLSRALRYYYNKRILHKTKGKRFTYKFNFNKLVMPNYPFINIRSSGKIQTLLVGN
The note with it: protein: recombinant; tags: N-terminal GST; dsDNA, one strand shown. The method, boiled down: as §1

The target of another test is ETV6 (Homo sapiens, UniProt P41212 1-452). The note with it: protein: recombinant; tags: N-terminal GST; dsDNA, one strand shown. The method, boiled down:
as §1

Sequence of ETV6 (P41212 whole entry): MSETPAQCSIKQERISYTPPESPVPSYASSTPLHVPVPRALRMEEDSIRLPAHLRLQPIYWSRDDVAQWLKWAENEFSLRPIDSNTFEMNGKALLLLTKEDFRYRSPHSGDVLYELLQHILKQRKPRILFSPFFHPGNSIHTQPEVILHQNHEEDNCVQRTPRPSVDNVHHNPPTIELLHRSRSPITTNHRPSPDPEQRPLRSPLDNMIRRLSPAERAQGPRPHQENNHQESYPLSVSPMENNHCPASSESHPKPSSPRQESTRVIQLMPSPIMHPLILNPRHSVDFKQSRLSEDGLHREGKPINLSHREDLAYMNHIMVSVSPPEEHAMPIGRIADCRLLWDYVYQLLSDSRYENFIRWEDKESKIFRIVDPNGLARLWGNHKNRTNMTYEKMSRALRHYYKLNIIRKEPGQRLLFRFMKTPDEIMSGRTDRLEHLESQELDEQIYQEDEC
Sequence of ELF4 (Q99607 whole entry): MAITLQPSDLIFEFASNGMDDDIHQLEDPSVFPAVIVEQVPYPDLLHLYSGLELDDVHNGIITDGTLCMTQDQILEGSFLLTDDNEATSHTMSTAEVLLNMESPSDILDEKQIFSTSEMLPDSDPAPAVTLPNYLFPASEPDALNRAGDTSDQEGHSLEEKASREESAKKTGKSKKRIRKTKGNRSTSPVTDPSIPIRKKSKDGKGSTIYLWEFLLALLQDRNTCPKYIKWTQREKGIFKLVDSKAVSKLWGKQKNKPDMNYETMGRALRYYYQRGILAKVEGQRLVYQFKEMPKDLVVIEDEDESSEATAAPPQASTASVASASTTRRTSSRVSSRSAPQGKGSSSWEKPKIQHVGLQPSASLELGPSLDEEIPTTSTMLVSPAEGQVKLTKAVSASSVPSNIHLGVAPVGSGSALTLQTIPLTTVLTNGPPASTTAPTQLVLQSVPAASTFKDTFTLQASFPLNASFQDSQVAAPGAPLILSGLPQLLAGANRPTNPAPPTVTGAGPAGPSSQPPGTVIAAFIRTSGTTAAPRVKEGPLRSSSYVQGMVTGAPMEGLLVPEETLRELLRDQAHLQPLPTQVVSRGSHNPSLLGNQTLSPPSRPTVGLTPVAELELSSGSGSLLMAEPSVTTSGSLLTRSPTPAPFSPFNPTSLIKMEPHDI
Sequence of CRX (O43186 whole entry): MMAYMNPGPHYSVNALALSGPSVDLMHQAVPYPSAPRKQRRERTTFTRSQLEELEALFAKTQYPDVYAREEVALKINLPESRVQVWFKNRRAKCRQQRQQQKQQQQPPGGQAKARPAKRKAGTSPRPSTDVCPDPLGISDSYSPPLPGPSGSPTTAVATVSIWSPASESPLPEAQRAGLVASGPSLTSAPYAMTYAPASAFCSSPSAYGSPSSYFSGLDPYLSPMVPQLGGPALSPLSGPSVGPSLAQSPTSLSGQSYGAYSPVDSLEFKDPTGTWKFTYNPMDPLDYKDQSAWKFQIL
Sequence of ETV5 (P41161 whole entry): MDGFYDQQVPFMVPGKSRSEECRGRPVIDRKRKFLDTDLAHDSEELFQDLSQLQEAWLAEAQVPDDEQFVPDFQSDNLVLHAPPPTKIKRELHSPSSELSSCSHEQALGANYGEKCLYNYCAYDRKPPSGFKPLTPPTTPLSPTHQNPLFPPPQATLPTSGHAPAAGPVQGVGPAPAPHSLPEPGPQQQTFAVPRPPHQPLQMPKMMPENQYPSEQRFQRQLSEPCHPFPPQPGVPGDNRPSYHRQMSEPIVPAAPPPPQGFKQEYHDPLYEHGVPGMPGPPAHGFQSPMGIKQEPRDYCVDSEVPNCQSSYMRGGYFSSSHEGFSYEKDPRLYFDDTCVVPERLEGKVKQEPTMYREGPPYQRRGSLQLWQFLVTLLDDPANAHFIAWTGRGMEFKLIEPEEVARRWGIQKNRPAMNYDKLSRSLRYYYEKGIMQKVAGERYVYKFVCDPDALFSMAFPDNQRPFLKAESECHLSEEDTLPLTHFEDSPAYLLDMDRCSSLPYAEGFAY
Sequence of ETV1 (P50549 whole entry): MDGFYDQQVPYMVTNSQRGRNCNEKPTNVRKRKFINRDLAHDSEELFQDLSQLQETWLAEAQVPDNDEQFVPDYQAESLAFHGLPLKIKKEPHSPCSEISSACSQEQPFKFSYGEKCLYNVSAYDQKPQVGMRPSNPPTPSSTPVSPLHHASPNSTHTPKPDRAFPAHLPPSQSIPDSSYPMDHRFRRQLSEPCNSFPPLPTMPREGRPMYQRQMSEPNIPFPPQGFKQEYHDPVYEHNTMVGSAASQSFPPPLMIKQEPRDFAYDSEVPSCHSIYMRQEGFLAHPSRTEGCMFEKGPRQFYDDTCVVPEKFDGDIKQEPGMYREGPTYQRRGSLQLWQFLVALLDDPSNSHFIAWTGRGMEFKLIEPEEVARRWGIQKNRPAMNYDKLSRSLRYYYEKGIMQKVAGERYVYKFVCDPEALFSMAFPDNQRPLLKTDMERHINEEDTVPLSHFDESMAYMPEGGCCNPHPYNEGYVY

Take GCTATT: the binding signal in the test with FEV was 1.29 fold enrichment (6-mer frequency, TF over GST control); in the test with ETV5 it was 1.3 fold enrichment (6-mer frequency, TF over GST control); in the test with HSF1, 1.22 fold enrichment (6-mer frequency, TF over GST control); with SPIC, 1.38 fold enrichment (6-mer frequency, TF over GST control); with ELF4, 1.38 fold enrichment (6-mer frequency, TF over GST control); with ELK4 it was 1.56 fold enrichment (6-mer frequency, TF over GST control). Also, the binding signal with ETV2 is 1.41 fold enrichment (6-mer frequency, TF over GST control); with ELF3 it was 1.45 fold enrichment (6-mer frequency, TF over GST control); with CRX it was 1.38 fold enrichment (6-mer frequency, TF over GST control); with ETV1 it was 1.3 fold enrichment (6-mer frequency, TF over GST control); with ERF, 1.37 fold enrichment (6-mer frequency, TF over GST control); in the test with ETV3L, 1.34 fold enrichment (6-mer frequency, TF over GST control). Further, the binding signal is 1.25 fold enrichment (6-mer frequency, TF over GST control) with ETS2; 1.2 fold enrichment (6-mer frequency, TF over GST control) with SPDEF; 1.34 fold enrichment (6-mer frequency, TF over GST control) in the test with ETV7; 1.33 fold enrichment (6-mer frequency, TF over GST control) with ELF5; 1.25 fold enrichment (6-mer frequency, TF over GST control) with ETV3; 1.35 fold enrichment (6-mer frequency, TF over GST control) with ETV6.
